# This is a sample that favours compounds with a hit; in the whole collection about 10% have one here.
# Insulin prom inh: TRM-6 insulin promoter activity inhibition; TRM-6 cells (human fetal islet line), insulin promoter-eGFP reporter, imaging; reporter expression induced with tamoxifen; inhibition, % at 2 µM; actives 0.9% (n = 130,000);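 active = inhibition above the mean plus 3 SD, with well images judged a real hit on visual review, cut at about 60% in these data, passing the limit was not always enough; inconclusive = inhibition over the cutoff but images rejected on review; inactive = inhibition not above the cutoff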
# ROMK mod: modulates human ROMK potassium channel activity; P48048; Tet-inducible ROMK, thallium flux fluorescence; actives lie on both sides; B-score at 10 µM; actives 2% (n = 130,000); AID 1918;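 active = signal ratio slope over the read window, or its plate-corrected B-score, at least 3 SD from the plate mean, either direction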;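 note: B-score of the F/F0 ratio slope over 7 to 12 s after thallium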
# HCT116 bCat-KO: beta-catenin-lacking colon tumor cell growth suppression | HCT116 beta-catenin knockout viability, CellTiter-Glo, 60 h; active compounds read low | actives 1.5% (n = 140,000) | viability, % at 10 µM;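 active = viability at or under a set limit, the compound median less 4 SD, cut at about 6% in these data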;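 note: 0% = Hyamine 1622 control at 20 µM and 100% = untreated cell control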
# p97 inhibitor: blocks human p97 ATPase activity; P55072; inhibition, % at 8 µM; actives 0.42% (n = 220,000); recombinant p97 ATPase, Kinase-Glo ATP luminescence, 3 h; in the data active = inhibition above about 15%;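 note: 0% = DMSO vehicle and 100% = wells lacking enzyme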
# Target sequence (P55072 whole entry, looked up): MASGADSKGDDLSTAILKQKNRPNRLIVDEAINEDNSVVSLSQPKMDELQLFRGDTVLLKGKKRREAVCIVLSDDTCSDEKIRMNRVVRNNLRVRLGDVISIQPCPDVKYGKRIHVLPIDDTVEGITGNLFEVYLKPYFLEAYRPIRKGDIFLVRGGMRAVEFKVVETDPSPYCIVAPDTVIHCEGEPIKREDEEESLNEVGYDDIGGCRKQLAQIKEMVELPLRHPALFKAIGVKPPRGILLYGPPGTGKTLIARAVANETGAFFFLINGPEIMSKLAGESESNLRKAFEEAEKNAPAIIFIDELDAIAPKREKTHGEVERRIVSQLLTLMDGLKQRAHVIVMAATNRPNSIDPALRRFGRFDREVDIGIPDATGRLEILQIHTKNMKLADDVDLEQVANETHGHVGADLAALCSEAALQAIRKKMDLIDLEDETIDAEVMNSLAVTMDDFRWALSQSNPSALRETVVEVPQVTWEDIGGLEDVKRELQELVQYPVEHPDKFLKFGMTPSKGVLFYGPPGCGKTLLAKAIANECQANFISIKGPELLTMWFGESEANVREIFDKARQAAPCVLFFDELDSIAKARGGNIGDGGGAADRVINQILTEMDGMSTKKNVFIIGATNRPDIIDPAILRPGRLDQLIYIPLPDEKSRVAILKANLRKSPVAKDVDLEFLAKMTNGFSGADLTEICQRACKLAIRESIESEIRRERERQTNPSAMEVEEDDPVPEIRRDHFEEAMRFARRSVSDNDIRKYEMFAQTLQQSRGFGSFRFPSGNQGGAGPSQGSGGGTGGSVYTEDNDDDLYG
# L major viab: Leishmania major promastigote growth inhibition; Leishmania major promastigotes, resazurin fluorescence viability; inhibition, % at 10 µM; actives 9% (n = 200,000); in the data active = inhibition above about 50%;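 note: promastigotes grown with compound for 44 hours at 28 °C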
# HCT116 PTEN-null: growth suppressors of cells with PTEN tumor suppressor deletion; HCT116 PTEN-null viability, CellTiter-Glo, 60 h; active compounds read low; actives 1.2% (n = 140,000); viability, % at 10 µM;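 active = viability at or below a set limit, 4 SD under the median of all tested compounds, cut at about 3.7% in these data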;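 note: PTEN knockout HCT116 line with beta catenin targeted HCT116 as companion control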
# Active calls of the source: *; u = inconclusive; x = no result shown.
SMILES,Insulin prom inh,ROMK mod,HCT116 bCat-KO,p97 inhibitor,L major viab,HCT116 PTEN-null
O=C(NCc1ccco1)c1ccc(COc2ccccc2Cl)cc1,x,x,86,-6,1,82
O=C(Nc1ccc(C(=O)Oc2ccccc2)c(O)c1)c1ccccc1,0,-0.42,x,5,-8,x
Cc1ccc(/C=C2\SC(=S)N(c3cccnc3)C2=O)o1,x,x,x,7,x,x
CCOC(=O)c1ccc2ncc(C(=O)OCC)c(Nc3ccc(N4CCOCC4)cc3)c2c1,33,x,15,1,74*,4
O=C(C1CCCN(Cc2ccccc2)C1)N1CCCCC1 (stereo unspecified),x,0.59,84,3,-5,89
Cc1occc1C(=O)N/N=C/c1ccccc1[N+](=O)[O-],x,x,x,-6,x,x
Clc1ccc2c(c1)-c1[nH]ncc1CS2,x,x,x,6,x,x
NC(=O)c1cccc(C(N)=O)n1,x,-0.31,x,4,-5,x
CN1CCN(/N=C/c2ccc(Br)cc2)CC1,x,-0.86,x,6,4,x
O=S(=O)(/C=C/c1ccccc1)NC1CCCCCCC1,-23,-0.72,92,-1,-9,87
CCCCN(C(=O)CSc1nncn1-c1ccccc1)c1c(N)n(Cc2ccccc2)c(=O)[nH]c1=O,x,0.017,86,-7,3,98
O=C(c1cccc(C(F)(F)F)c1)C1CCCN(C(=O)CCn2cnnn2)C1 (stereo unspecified),x,x,x,6,x,x
Cc1ccc(C)c2[nH]c(=O)c(CN(Cc3cccs3)C(=S)NCc3ccco3)cc12,-48,0.085,67,3,70*,64
COc1ccc(C(CNC(=O)COc2ccc(Br)cc2F)N2CCCC2)cc1 (stereo unspecified),x,-1.1,x,0,25,x
c1ccc2c(NCC3CCCO3)nc(N3CCCCC3)nc2c1 (stereo unspecified),-58,0.0083,x,1,67*,x
CC(O)CN=c1cc(-c2ccccc2)oc2ccc(Cl)cc12 (stereo unspecified),3,x,5.7*,-2,34,5
COCc1cc(CN2CCCC2)c(O)c2ncccc12,x,0.84,6,6,100*,5
Cn1cnnc1Sc1ccc(/C=C/C(=O)c2ccc(O)cc2)cc1[N+](=O)[O-],50,0.94,x,5,100*,x
OCCC1CN(Cc2ccccc2O)CCN1CCc1ccccc1 (stereo unspecified),x,-0.33,x,4,9,x
O=C(CN1CCC(NC(=O)c2ccccc2F)CC1)Nc1ccc2c(c1)OCCO2,x,-0.33,x,2,-4,x
CCOP(=O)(C1=C(O)C(=O)C(C(C)(C)C)=CC1=O)c1ccccc1 (stereo unspecified),67*,0.45,x,8,-9,x
C#CCNC(=O)C1CCN(c2ccc(S(=O)(=O)N3CCOCC3)cc2Cl)CC1,-64,1.6,x,5,46,x
CC(=O)NC(=S)Nc1ccc(N2CCOCC2)c(S(=O)(=O)Nc2cc(Cl)ccc2Cl)c1,x,-0.94,x,1,0,x
Clc1ccc(C2CC(c3ccco3)n3ncnc3N2)cc1Cl (stereo unspecified),33,x,76,6,51*,65
Cc1ccc(-c2cc(-c3ccccc3)c(C#N)c(Br)n2)cc1,x,1,60,3,-11,51
SMILES,Insulin prom inh,ROMK mod,HCT116 bCat-KO,p97 inhibitor,L major viab,HCT116 PTEN-null
CCC(c1nnnn1CCOC)N1CCN(Cc2ccccc2)CC1 (stereo unspecified),-8,x,99,0,-6,109
CCC1=Nc2cc(C(=O)NCCCOC)ccc2Sc2ccccc21,-94,2.3,21,-5,19,15
CCOC(=O)c1c(C)nc2c3ccccc3ccn12,62,x,100,-7,6,102
Cc1ccc(N2C(=O)C3CC(c4ccccc4)=C4C5C=CC(C6C(=O)N(c7ccc(C)cc7)C(=O)C56)C4C3C2=O)cc1 (stereo unspecified),-47,0.033,93,6,98*,86
CC(C)N1CCC(=NNC(=O)c2ccc(Br)o2)CC1,x,2.7*,100,0,3,116
S=C(Nc1ccccc1)Nc1nc2ccccc2n1CCOc1ccc(Br)cc1,x,x,1.6*,0,45,2.1*
CCOC(=O)c1c(C)oc2c1c(C(c1cccnc1)N1CCOCC1)c(O)c1ccccc12 (stereo unspecified),x,-0.051,24,0,97*,20
CN(Cc1ccccc1)c1nc(-c2cccc([N+](=O)[O-])c2)nc2ccccc12,-43,-0.44,74,-4,92*,73
COc1ccc(/C=C2\CCc3ccccc3C2=O)cc1OC,27,x,7,-6,51*,8
COc1ccc(/C=C2/CCc3ccccc3C2=O)cc1CN1CCOCC1,-85,-0.51,21,-1,82*,32
CC(=O)N(C)c1ccc(NC(=O)/C=C/c2ccccc2Cl)cc1,19,x,98,-4,60*,81
Cc1oc(-c2ccc(Cl)cc2)nc1CS(=O)CC(=O)NCCN1CCCC1 (stereo unspecified),x,x,89,-3,-2,89
COC1(C)CC2C(CC1OC(=O)c1cc([N+](=O)[O-])cc([N+](=O)[O-])c1)C2(C)C (stereo unspecified),x,-0.23,87,4,100*,79
CC(=O)c1ccc(NC(=O)C(=O)c2cn(CC(=O)N3CCCCC3)c3ccccc23)cc1,x,x,88,5,-1,97
COC(CN(C(=O)CCl)C(C(=O)NC1CCCCC1)c1ccc(C)cc1)OC (stereo unspecified),-7,-0.22,74,-4,72*,70
COc1ccc(C2CN=NC2C(=O)c2ccccc2)cc1 (stereo unspecified),x,x,x,4,x,x
COc1cccc(C2=NO[C@@H]3C(=O)N(Cc4ccccc4)C(=O)[C@H]23)c1OC,20,1.1,95,1,-1,105
Cc1ccc2cc(C(c3nnnn3Cc3ccccc3)N3CCc4ccccc43)c(=O)[nH]c2c1C (stereo unspecified),39,0.14,90,3,44,99
CCOc1ccccc1N1CC(C(=O)Nc2c(C)n(C)n(-c3ccccc3)c2=O)CC1=O (stereo unspecified),x,0.018,x,5,-7,x
CCCn1c(CN2CCCCC2C)nc2c1c(=O)n(C)c(=O)n2C (stereo unspecified),x,x,77,1,-6,73
O=C(Nc1ccc(Cl)cc1)N1CC=CCC1,63*,x,86,4,-3,81
Cn1ccc(=S)c2ccccc21,89*,-0.48,x,3,88*,x
Cc1sc2ncnc(Sc3nnnn3-c3ccccc3)c2c1C,x,x,7,2,89*,5
CCOC(=O)c1c(-c2ccccc2)oc2ccc(O)c(CN3CCCC3)c12,-35,x,17,-11,99*,15
CC(C)OC(=O)c1cc2c(ccn2C)n1CC(=O)N1CCC(Cc2ccccc2)CC1,34,x,64,-9,15,54
CSc1nnc(-c2sccc2OCc2ccc(C)cc2)n1C,x,-1.2,84,-1,6,81
CN1CCc2nc(SCc3ccc(Cl)cc3)c(C#N)c(-c3cccs3)c2C1,x,-3.4*,x,5,34,x
CCOC(=O)C1=C(C)Nc2ccccc2N=C1NC(=O)/C=C/c1ccc(OC)cc1OC,-41,x,x,2,80*,x

# High-throughput results as filed in PubChem.
